Measurements reported in ChEMBL document CHEMBL3988442, “University of Dundee, Small-Polar-MMV Screening Library” (2021).
For some assays here: Entries with a potency or affinity are not part of this list.

Experiments:
Parameters in all cases: scale not given: direction of the effect not stated beside the values
[1] = target: Protein translocase subunit SecA (Escherichia coli (strain K12)) (UniProt P10408); test: Assay to Identify E. coli SecA ATPase Inhibitors; type: functional; details: 30 µM
Sequence of Protein translocase subunit SecA (Escherichia coli (strain K12)) (P10408 whole entry): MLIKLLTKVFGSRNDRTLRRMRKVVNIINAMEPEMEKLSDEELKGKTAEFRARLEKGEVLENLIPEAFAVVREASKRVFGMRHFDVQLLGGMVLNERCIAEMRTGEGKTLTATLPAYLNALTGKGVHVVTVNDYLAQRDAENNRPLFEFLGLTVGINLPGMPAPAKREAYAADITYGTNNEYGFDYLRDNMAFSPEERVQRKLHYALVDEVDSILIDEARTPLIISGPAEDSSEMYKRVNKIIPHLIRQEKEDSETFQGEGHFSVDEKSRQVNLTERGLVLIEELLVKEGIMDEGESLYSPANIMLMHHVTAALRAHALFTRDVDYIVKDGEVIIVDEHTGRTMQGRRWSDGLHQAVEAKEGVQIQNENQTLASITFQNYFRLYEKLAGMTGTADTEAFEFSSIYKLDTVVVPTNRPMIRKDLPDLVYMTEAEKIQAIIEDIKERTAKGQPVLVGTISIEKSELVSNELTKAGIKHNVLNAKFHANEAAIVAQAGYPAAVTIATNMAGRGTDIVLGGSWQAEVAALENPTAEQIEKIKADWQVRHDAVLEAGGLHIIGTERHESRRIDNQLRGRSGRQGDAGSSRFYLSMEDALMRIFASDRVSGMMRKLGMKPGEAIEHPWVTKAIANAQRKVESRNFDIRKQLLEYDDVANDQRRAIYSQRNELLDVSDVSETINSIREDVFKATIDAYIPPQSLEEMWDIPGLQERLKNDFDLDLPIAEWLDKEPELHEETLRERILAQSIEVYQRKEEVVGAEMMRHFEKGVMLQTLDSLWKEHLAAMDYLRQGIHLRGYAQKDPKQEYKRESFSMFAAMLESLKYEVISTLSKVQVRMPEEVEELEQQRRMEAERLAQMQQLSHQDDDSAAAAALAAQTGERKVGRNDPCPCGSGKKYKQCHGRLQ

[2] = target: T1, Ubiquitin-activating enzyme e1, putative (Leishmania donovani (strain BPK282A1)) (UniProt E9BSI1); test: Leishmania donovani Ubiquitin Activating Enzyme (LdE1); type: functional; details: 30 µM
T1 sequence (whole entry): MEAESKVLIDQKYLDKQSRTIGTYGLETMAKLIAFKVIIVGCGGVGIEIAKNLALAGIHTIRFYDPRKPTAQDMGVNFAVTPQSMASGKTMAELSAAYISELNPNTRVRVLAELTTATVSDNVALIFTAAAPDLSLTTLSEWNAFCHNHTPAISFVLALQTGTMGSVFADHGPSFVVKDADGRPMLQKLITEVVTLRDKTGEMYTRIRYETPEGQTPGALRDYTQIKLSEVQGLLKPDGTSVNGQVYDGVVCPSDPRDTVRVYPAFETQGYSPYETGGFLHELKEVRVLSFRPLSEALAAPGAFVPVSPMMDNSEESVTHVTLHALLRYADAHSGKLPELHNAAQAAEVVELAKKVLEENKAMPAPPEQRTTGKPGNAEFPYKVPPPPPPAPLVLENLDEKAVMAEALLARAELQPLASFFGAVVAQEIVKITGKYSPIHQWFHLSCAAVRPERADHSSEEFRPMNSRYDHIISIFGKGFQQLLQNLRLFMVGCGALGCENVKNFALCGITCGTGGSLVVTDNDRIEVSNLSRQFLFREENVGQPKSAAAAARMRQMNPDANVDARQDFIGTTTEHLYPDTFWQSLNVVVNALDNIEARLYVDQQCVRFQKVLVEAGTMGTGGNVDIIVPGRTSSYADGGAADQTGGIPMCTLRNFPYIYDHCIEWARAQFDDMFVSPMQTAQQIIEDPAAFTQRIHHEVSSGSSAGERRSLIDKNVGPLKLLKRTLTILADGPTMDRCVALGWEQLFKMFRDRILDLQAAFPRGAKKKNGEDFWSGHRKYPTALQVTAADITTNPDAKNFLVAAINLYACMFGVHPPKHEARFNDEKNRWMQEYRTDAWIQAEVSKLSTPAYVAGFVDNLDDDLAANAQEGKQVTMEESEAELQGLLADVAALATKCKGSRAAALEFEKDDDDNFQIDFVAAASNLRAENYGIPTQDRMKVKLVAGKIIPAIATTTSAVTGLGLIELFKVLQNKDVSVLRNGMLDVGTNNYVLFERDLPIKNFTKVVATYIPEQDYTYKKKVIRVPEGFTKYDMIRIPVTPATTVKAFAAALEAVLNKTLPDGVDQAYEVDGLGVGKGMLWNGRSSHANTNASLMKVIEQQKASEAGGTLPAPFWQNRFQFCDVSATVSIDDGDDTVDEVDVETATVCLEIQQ

[3] = target: AMP-activated protein kinase, AMPK (Homo sapiens) (UniProt P54646+O43741+P54619+Q9UGJ0+Q9Y478+Q13131+Q9UGI9); test: AMP-dependent Kinase enzyme assay. An in vitro enzyme assay that detects ADP turnover that is directly proportional to AMPK activity. This uses naive AMPK that is activated during the assay with MK-8722; type: functional; details: 30 µM
[4] = target: Sialic acid-binding Ig-like lectin 9 (Homo sapiens) (UniProt Q9Y336); test: Hs-Siglec9 ALPHAscreen SOP 20170721; details: 10 µM
Sequence of Sialic acid-binding Ig-like lectin 9 (Homo sapiens) (Q9Y336 whole entry): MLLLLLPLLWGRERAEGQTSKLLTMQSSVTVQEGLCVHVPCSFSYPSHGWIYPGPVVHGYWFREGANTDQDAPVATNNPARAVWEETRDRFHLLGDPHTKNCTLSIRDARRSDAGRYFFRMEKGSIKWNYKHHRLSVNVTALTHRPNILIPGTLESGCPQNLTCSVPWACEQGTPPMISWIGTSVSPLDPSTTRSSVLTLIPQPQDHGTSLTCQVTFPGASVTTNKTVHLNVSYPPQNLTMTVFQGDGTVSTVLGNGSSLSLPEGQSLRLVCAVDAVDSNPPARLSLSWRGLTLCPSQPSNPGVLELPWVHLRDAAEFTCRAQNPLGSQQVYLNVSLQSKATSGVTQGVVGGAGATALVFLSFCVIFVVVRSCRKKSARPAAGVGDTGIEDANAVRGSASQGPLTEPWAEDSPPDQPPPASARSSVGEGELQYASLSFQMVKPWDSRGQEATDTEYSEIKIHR

Trypanosoma cruzi = test: Trypanosoma cruzi phosphomannomutase and mannose-1-phosphate guanylyltransferase assay; type: functional; details: 10 µM
[5] = target: T2, Arginase-2, mitochondrial (Homo sapiens) (UniProt P78540); test: in vitro enzyme assay to detect the production of urea directly proportional to the activity of Arginase II; type: functional; details: 33.3 µM; further: in the data most compounds retested in dose-response had high values
T2 sequence (whole entry): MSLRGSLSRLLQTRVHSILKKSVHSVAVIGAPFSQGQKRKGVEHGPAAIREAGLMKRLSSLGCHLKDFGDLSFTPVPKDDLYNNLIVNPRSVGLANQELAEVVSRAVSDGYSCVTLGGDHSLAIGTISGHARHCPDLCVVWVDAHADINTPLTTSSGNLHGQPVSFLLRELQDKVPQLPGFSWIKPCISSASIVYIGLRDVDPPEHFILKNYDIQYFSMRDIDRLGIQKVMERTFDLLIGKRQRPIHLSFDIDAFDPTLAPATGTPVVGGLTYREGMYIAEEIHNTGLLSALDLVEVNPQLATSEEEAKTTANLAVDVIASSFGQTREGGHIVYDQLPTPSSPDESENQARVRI

[6] = target: T3, Proteasome subunit beta (Trypanosoma cruzi) (UniProt O96673); test: Trypanosoma cruzi proteasome chymotrypsin-like activity (TcProtChymo) assay.; further: in the data most compounds retested in dose-response had high values; type: functional; details: 9.37 µM
T3 sequence (whole entry): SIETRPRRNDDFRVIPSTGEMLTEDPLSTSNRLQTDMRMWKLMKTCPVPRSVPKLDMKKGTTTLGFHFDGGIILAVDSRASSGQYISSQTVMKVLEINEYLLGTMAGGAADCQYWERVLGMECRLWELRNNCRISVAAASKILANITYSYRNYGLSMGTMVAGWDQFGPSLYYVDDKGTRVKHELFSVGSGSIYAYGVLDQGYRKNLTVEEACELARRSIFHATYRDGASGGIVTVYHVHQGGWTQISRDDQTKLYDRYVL

Homo sapiens = species on record: Homo sapiens; test: To identify inhibition of the IFN signalling (Jak-Stat) pathway via expression of an eGFP reporter gene under the control of an IFN-stimulated response element (ISRE) containing MxA promoter.; type: functional; details: 30 µM
[7] = target: T4, Tyrosyl-tRNA synthetase, putative (Trypanosoma cruzi (strain CL Brener)) (UniProt Q4DSP6); test: Trypanosoma cruzi tyrosyl tRNA synthetase (TcYRS) _High Tyrosine SOP; type: functional; details: 30 µM; further: in the data most compounds retested in dose-response had high values
T4 sequence (whole entry): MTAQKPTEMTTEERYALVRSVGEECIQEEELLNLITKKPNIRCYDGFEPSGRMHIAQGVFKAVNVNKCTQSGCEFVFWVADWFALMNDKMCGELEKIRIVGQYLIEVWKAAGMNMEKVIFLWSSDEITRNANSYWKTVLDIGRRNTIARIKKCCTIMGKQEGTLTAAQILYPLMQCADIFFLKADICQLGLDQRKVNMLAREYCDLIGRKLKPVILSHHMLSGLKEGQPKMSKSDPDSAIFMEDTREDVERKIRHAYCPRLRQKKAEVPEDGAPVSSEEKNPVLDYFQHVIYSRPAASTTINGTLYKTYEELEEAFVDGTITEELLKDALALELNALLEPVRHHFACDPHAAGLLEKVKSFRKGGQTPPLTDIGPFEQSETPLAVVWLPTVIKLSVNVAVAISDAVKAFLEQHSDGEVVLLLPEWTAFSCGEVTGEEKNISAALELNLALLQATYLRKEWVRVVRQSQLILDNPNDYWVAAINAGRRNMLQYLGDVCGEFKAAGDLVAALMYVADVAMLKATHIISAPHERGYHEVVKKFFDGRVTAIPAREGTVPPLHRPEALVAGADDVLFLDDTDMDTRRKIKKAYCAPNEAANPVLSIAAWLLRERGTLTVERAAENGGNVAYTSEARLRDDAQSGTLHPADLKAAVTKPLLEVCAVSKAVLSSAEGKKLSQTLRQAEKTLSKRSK

[8] = target: T4, Tyrosyl-tRNA synthetase, putative (Trypanosoma cruzi (strain CL Brener)); test: Trypanosoma cruzi tyrosyl tRNA synthetase (TcYRS) SOP; type: functional; details: 30 µM
[9] = target: Chromo domain-containing protein 1 (Saccharomyces cerevisiae (strain ATCC 204508 / S288c) (Baker's yeast)) (UniProt P32657); test: ScCHD-1 Enzyme Inhibition Assay; type: functional; details: 30 µM; further: in the data most compounds retested in dose-response had high values
Sequence of Chromo domain-containing protein 1 (Saccharomyces cerevisiae (strain ATCC 204508 / S288c) (Baker's yeast)) (P32657 whole entry, the tested form may be a part): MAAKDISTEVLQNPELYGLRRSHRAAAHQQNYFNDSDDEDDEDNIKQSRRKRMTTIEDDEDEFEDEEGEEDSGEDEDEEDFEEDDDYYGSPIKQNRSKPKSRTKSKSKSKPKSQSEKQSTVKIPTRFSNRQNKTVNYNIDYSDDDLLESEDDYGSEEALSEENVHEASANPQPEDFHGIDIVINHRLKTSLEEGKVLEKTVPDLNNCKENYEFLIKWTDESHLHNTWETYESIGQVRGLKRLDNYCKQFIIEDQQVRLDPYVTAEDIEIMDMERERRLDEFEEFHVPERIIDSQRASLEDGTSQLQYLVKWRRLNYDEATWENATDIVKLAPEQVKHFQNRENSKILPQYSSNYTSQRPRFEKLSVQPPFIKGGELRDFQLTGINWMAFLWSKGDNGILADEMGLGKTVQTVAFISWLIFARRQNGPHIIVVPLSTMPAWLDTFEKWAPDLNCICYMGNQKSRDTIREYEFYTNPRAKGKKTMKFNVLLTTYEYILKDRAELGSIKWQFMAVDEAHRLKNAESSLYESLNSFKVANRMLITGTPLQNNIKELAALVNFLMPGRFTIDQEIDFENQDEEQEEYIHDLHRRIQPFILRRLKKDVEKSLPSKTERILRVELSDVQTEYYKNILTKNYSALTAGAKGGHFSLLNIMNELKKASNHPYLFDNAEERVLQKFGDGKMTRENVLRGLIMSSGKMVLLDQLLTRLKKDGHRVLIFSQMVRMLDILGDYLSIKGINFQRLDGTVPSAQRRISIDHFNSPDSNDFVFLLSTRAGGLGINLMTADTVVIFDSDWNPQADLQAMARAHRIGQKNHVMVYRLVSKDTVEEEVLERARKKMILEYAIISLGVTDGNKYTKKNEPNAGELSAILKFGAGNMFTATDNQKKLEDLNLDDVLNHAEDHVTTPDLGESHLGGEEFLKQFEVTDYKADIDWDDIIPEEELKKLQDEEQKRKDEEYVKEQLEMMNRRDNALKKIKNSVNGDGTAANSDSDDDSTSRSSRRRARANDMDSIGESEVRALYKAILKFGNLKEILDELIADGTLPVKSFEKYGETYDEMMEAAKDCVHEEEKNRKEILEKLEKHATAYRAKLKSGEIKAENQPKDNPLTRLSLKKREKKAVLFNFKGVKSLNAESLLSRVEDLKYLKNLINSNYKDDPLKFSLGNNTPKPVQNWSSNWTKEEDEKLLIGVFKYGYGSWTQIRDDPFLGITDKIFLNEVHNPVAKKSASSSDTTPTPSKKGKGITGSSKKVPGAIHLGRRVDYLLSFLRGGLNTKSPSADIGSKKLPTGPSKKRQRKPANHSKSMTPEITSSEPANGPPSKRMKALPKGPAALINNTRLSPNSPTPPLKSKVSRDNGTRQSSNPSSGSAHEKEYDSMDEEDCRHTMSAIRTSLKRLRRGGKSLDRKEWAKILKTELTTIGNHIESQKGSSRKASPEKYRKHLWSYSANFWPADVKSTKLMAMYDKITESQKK

Row | Compound | Percent Effect [1] [%] | Percent Effect [2] [%] | Percent Effect [3] [%] | Percent Effect [4] [%] | Percent Effect (Trypanosoma cruzi) [%] | Percent Effect [5] [%] | Percent Effect [6] [%] | Percent Effect (Homo sapiens) [%] | Percent Effect [7] [%] | Percent Effect [8] [%] | Percent Effect [9] [%]
1 | CCc1nc(C2CCCN2CC(=O)Nc2c(C)nn(C)c2C)no1 (configuration not stated) | -2.75 | 0 | -6.03 | -5.34 | -0.979 | -0.455 | 7.81 | 10.6 | 1.07 | 2.5 | 1.02
2 | Cc1cc(C(=O)NC2CCCN(c3ccccc3)C2=O)on1 (configuration not stated) | -6.07 | 5.33 | -2.45 | -2.4 | -0.0974 | -1.56 | 8.37 | 5.07 | 1.64 | 13.6 | -2.89
3 | NC(=O)CN1CCC(NC(=O)c2ccn(-c3cccc(F)c3)n2)CC1 | -1.05 | 4.17 | -2.99 | -2.99 | -7.68 | 3.97 | 11.1 | 0.719 | 1.05 | -2.56 | -2.21
4 | CCC1CN(CC(=O)N2CCC2)CCN1CCOC (configuration not stated) | -2.71 | 13.5 | -12.7 | 13.2 | 3.49 | -8.82 | 7.03 | 1.78 | 8.37 | 28.4 | -9.71
5 | Cc1cc(=O)[nH]c(NCCNC(=O)C(c2ccc(F)cc2)N(C)C)n1 (configuration not stated) | 4.65 | 11 | 0.926 | 2.46 | -9.72 | -10.8 | 17.4 | 21.7 | 8.33 | 16.1 | -5.31
6 | COc1ccc2cc(C(=O)N3CCCCC3Cn3cccn3)[nH]c2c1 (configuration not stated) | -8.67 | 0 | 2.23 | 5.53 | -0.562 | 2.13 | 1.86 | 2.73 | 0 | 2.44 | -1.29
7 | CC(=O)N1CC(Cc2nccc3ccn(C)c23)C1 | -2.79 | 24 | 0.304 | -7.93 | 1.18 | 3.96 | 22.6 | 1.82 | 1.06 | 16.7 | -6.59
8 | CC(C)(C)C(=O)NCCC(=O)NC(C)(C)c1ccc2c(c1)OCCO2 | -1.46 | -5.48 | 12.2 | -1.99 | -0.783 | 5 | 4.44 | -3.61 | 2.15 | 5 | 1.77
9 | Cc1ccc(CN2CC(C(=O)N3CCCC3)C3(CCOCC3)C2)s1 (configuration not stated) | 0.462 | 0 | 0.717 | 0.63 | -5.41 | -54.3 | 2.05 | 5.33 | 2.08 | 0 | -4.71
10 | O=C(Cc1cccs1)N1C[C@@H]2COC[C@]2(COc2cccnc2)C1 | -2.91 | 8.11 | -0.523 | -5.15 | 7.62 | -1.25 | 8.2 | -12.3 | 7.92 | 11 | -1.81
11 | CN(C(=O)c1cc(Cl)c[nH]1)C1CCN(c2ccccn2)CC1 | -4.94 | -2.6 | -2.5 | -14.5 | 6.17 | -4 | 9.46 | -0.502 | 13.3 | 23.5 | -20.8
12 | CC(=O)N(Cc1noc(C)n1)C1CCN(Cc2ccccc2C#N)C1 (configuration not stated) | -1.89 | 3.8 | 1.41 | 1.68 | 1.74 | 5.38 | 6.17 | -5.16 | 0 | 5.06 | 0.362
13 | NC(=O)N1CC[C@H](O)[C@@H]1Cc1cccnc1 | -2.51 | 2.7 | 6.84 | -5.75 | -9.48 | 4.78 | 24 | 5.65 | 0 | 7.69 | -2.76
14 | CN(C)C(=O)CN(C)C(=O)c1cnc(Cc2ccc(F)cc2)s1 | -5.52 | 0 | -1.38 | -1.9 | -1.07 | 3.12 | 17.8 | -4.01 | 0.546 | 8.64 | -7.08
15 | Cc1cc2n(n1)CC(CNCc1cnn(-c3ccccc3)c1)CN2 (configuration not stated) | 2.28 | 5.26 | -10.4 | 1.3 | 2.26 | 4.21 | 13.9 | 15.7 | 12.2 | 12.2 | -7.16
16 | Cc1cnn(CC2CCCN2C(=O)c2cccc(-n3cnnn3)c2)c1 (configuration not stated) | -0.0058 | 2.53 | 6.56 | 4.88 | -1.79 | 6.08 | -0.573 | 13.2 | 2.46 | 1.27 | -1.78
17 | COc1ccccc1CC(=O)NS(C)(=O)=O | -4.83 | 5.2 | 1.28 | 1.8 | -1.87 | -1.42 | 7.6 | 20.4 | 4.85 | 14.6 | -6.74
18 | CCN(CC)CC(=O)NCCc1csc(N2CCCC2)n1 | -3.47 | -2.67 | -4.85 | -0.334 | -2.24 | -1.04 | 5.41 | 5.85 | -0.546 | -1.24 | 6.78
19 | Cc1noc(C)c1C(=O)NCC(C)N(C)C (configuration not stated) | 1.71 | 16.2 | -3.02 | -9.99 | -7.71 | -1.29 | 21.5 | 11.2 | 3.96 | 13.4 | -3.89
20 | CN(C)C(=O)CC1CC2(CCN(CC3CC3)CC2)c2cc(F)ccc21 (configuration not stated) | -6.7 | 5.41 | -8.18 | -5.86 | -2.44 | -4.14 | 3.14 | 5.88 | -5.41 | -2.56 | 5.46
21 | COCC(=O)N1CCC2(CC1)COCCN2CCN(C)C | 0.864 | -5.33 | -0.00705 | 4.73 | -1.93 | -50 | 0.342 | -11.3 | 3.12 | -5 | 0.531
22 | Cc1ccccc1-c1cc(NC(=O)CC(C)C)n(CCO)n1 | -2.35 | 2.63 | -11.8 | 0.669 | -6.33 | 2.37 | 5.46 | 0.574 | 3.19 | 5.2 | -3.67
